# Test results: PubChem BioAssay AID720553 (National Center for Advancing Translational Sciences (NCATS), 2013)
# About 3,300 (0.97%) of roughly 340,000 compounds were called active. The sample holds actives, similar compounds and a random draw of the others, so the mix is not that of the screen. Values without a mark were called inactive.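 How the source made its calls: active means maximum activity change below -70%; inconclusive means maximum activity change from -70% to -50%; inactive means maximum activity change above -50%.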
# Tested on: Potassium voltage-gated channel subfamily H member 2, brain isoform KCNH2 3.1 (human)
# Experiment: qHTS for Inhibitors of KCHN2 3.1: Mutant qHTS
# Conditions: U2OS KCNH2 3.1, thallium flux FluxOr; active compounds read low
# How it was run: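 We transduce U2OS cells with the mutant 3.1 virus, culture them overnight, load FluxOr with Red40 quencher for 45 min, then add stimulation buffer and read kinetically for 2 min to derive a normalized rate constant.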
# On the % scale 0 is the no-effect control and ±100 the full control effect.
row,Structure (SMILES),activity change
1,Cc1ccc(-c2ccc(C3=CC(=O)CC(C)(C)C3=O)cc2)cc1,-9.04%
2,C=CCOc1ccccc1CNn1c(C)n[nH]c1=S,3.24%
3,O=C(O)C1CCCN1c1nc(Cl)ccc1[N+](=O)[O-] (stereo unspecified),-2.11%
4,CCN(CC)C(=O)C1=C(C)N(Cc2ccc(F)cc2)C(=O)C(CC(=O)NCc2cccc3ccccc23)C1 (stereo unspecified),10.8%
5,C[C@@H]1CN([C@@H](C)CO)C(=O)c2c(c3ccccc3n2C)-c2ccccc2CO[C@H]1CN(C)C(=O)C1CC1,14.8%
6,O=C(CN1CCCCCC1)Nc1ccc(Cl)cc1F,7.99%
7,COc1ccc(NC(=O)CCCOc2ccc(C(C)=O)cc2)cc1S(=O)(=O)N1CCCCC1,6.94%
8,CN(C)C1=NC[C@H](Cc2ccccc2)N1CCc1ccc(F)cc1,-104% (active)
9,CCC(CC)COC(=O)C1=C(C)NC(=O)NC1c1ccc([N+](=O)[O-])cc1 (stereo unspecified),10.1%
10,CC(Sc1nnc(CNC(=O)c2ccccc2F)n1C)C(=O)Nc1nccs1 (stereo unspecified),-211% (active)
11,CCOc1ccc(C2c3[nH]c4ccccc4c3CCN2Cc2cccn2-c2ncccn2)cc1 (stereo unspecified),-73.3% (active)
12,C[C@@H]1CN([C@@H](C)CO)C(=O)c2cc(Br)cnc2O[C@H]1CN(C)Cc1ccc(-c2ccccc2)cc1,-85.7% (active)
13,Cc1cc(C)c2cc(C#N)c(N3CCNCC3)nc2c1,15.5%
14,O=S(=O)(c1cccs1)N1CCN(Cc2ccccc2)CC1,-4.85%
15,O=C(NCc1nnnn1-c1ccc(Cl)cc1)c1ccc([N+](=O)[O-])o1,-3.24%
16,O=c1[nH]c(CN2CCOCC2)nc2scc(-c3ccccc3)c12,0.718%
17,CCOC(=O)C(C(=O)c1ccccc1)C(c1ccccc1)c1nccc2ccccc12 (stereo unspecified),-15.2%
18,CC1CCCC(NC(=O)COC(=O)c2ccccc2C(=O)N(C)C2CCCCC2)C1C (stereo unspecified),7.73%
19,C=CCn1nc(C(=O)OCC)cc1-c1sc(NC(=O)c2ccccc2)nc1C,21.3%
20,CN1CCN(CCNC(=O)Nc2ccc([N+](=O)[O-])cc2)CC1,4.38%
21,C[C@H]1CN([C@@H](C)CO)C(=O)CCCn2cc(nn2)CO[C@@H]1CN(C)S(=O)(=O)c1ccc(-c2ccccc2)cc1,-9.74%
22,O=C(OCc1ccccc1)N1CCC2CC1c1ccc(-c3ccc4c(c3)OCO4)cc12 (stereo unspecified),6.28%
23,COc1cccc(OC)c1C(=O)Nc1c(C(=O)N2CCN(c3ccccn3)CC2)oc2ccccc12,-4.91%
24,O=C(CSc1nnc(-c2cccnc2)n1Cc1ccco1)c1ccc(Cl)c(Cl)c1,-12.1%
25,COc1ccc(CN2CN(C3CCCC3)CSC2=S)cc1,-9.2%
26,N=c1n(Cc2ccc(Cl)cc2)c2ccccc2n1CC(O)c1ccco1 (stereo unspecified),-89.6% (active)
